{
  "source": "the supplement of paper PMC11219838",
  "note": "A number with no mark means an inactive call.",
  "data": [
    {"test_system": "Caenorhabditis elegans L1 (N2)", "test": "survival and reproduction score of C. elegans L1 (0: 0-10 living worms, 1: 11-20, 2: 21-50, 3: >50, 4: overgrown) (score 0-4); higher = more worms, less nematicidal, active = 1 or less; extreme values may be limits of the assay", "conditions": "60 µM; 6 days; temperature: 20 °C", "outline": "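About 20 synchronized C. elegans N2 L1s were added per 96-well well with E. coli HB101 in liquid NGM, and compound was pinned to 60 µM final (0.6% v/v DMSO). Sealed plates were shaken at 200 rpm for 6 days at 20 °C. Survival and reproduction were scored under a dissection microscope as an ordinal score of living worms per well. The scale ran 0 (0–10 worms) to 4 (overgrown, starved), and two biological replicates were averaged.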", "values": [
      {"smiles": "Clc1ccc(OCc2ccccc2)c(-c2nc(-c3cccnc3)no2)c1", "survival and reproduction score": 4},
      {"smiles": "CC(=O)Nc1cccc(-c2nnc(SCc3ccccc3)o2)c1", "survival and reproduction score": 4},
      {"smiles": "Cc1cnnn1-c1ccc(-c2nc(-c3ccc(Cl)cc3)no2)cc1", "survival and reproduction score": 4},
      {"smiles": "C=CCSc1nnc(-c2ccc(Br)cc2)o1", "survival and reproduction score": "0 (active)"},
      {"smiles": "COc1nc(C)ccc1-c1noc(-c2ccccc2Br)n1", "survival and reproduction score": 4},
      {"smiles": "CNC(=O)c1ccccc1-c1nc(-c2ccc(F)cc2)no1", "survival and reproduction score": 4},
      {"smiles": "Clc1ccccc1OCc1nc(-c2ccc(Br)cc2)no1", "survival and reproduction score": 4},
      {"smiles": "CC(C)(C)C(=O)Nc1ccccc1-c1nc(-c2ccncc2)no1", "survival and reproduction score": 4},
      {"smiles": "Ic1ccc(CSc2nnc(-c3ccccc3)o2)cc1", "survival and reproduction score": 4},
      {"smiles": "Clc1cccc(-c2nc(-c3ccccc3Cl)no2)c1", "survival and reproduction score": 4},
      {"smiles": "CCc1nnc(NC(=O)CSc2nnc(-c3ccc(Cl)cc3Cl)o2)s1", "survival and reproduction score": 4},
      {"smiles": "Cc1ccc(SCc2nc(-c3cccnc3)no2)cc1", "survival and reproduction score": 1.5},
      {"smiles": "CC(=O)Nc1ccc(NC(=O)c2ccccc2-c2nc(-c3ccccc3Cl)no2)cc1", "survival and reproduction score": 4},
      {"smiles": "Cc1ccccc1-c1nc(-c2ccc3c(c2)OCO3)no1", "survival and reproduction score": 2.5},
      {"smiles": "N#Cc1ccc(OCc2nc(-c3ccc(Br)o3)no2)cc1", "survival and reproduction score": 4},
      {"smiles": "COc1ccccc1-c1nnc(SCC(=O)Nc2ccc(F)cc2)o1", "survival and reproduction score": 4},
      {"smiles": "Cc1ccc(C(=O)Nc2ccccc2-c2nc(-c3ccncc3)no2)cc1C", "survival and reproduction score": 4},
      {"smiles": "Clc1ccc(-c2nc(-c3ccncc3)no2)c(Cl)c1", "survival and reproduction score": 2},
      {"smiles": "Clc1ccc(-c2nc(-c3ccccc3Br)no2)cc1", "survival and reproduction score": 3.5},
      {"smiles": "Cc1ccc(OCc2nc(-c3ccccn3)no2)cc1C", "survival and reproduction score": 4},
      {"smiles": "COc1ccc(-c2nnc(SCC(=O)Nc3ccc(Br)cc3C(C)C)o2)cc1", "survival and reproduction score": 4},
      {"smiles": "Cc1cccc(-c2nc(-c3ccc4c(c3)OCO4)no2)c1", "survival and reproduction score": 4},
      {"smiles": "CC1CCN(C(=O)CSc2nnc(-c3cccc(Cl)c3)o2)CC1", "survival and reproduction score": 4},
      {"smiles": "Cc1ccc(C(=O)CSc2nnc(-c3ccco3)o2)o1", "survival and reproduction score": 4},
      {"smiles": "CCOc1ccccc1-c1nnc(SCC(=O)Nc2ccccc2)o1", "survival and reproduction score": 4},
      {"smiles": "Cc1ccc(CSc2nnc(-c3ccncc3)o2)cc1", "survival and reproduction score": 4},
      {"smiles": "Cc1cc(OCc2nc(-c3ccccn3)no2)ccc1Br", "survival and reproduction score": 4},
      {"smiles": "COc1ccccc1-c1noc(-c2ccc(C(C)(C)C)cc2)n1", "survival and reproduction score": 4},
      {"smiles": "Cc1ccc(NC(=O)CSc2nnc(-c3ccco3)o2)cc1Cl", "survival and reproduction score": 4},
      {"smiles": "Cc1ccc(C)c(-c2nc(-c3ccncc3)no2)c1", "survival and reproduction score": "0 (active)"},
      {"smiles": "COc1cccc(-c2noc(-c3ccc(C)cc3)n2)c1", "survival and reproduction score": "0 (active)"},
      {"smiles": "Cc1cccc(-c2noc(-c3ccc(F)cc3)n2)c1", "survival and reproduction score": 2},
      {"smiles": "Clc1ccc(-c2nc(-c3cccnc3)no2)c(Cl)c1", "survival and reproduction score": 2},
      {"smiles": "COc1ccc(NC(=O)CSc2nnc(-c3ccccc3C)o2)cc1", "survival and reproduction score": 4},
      {"smiles": "Cc1ccccc1-c1noc(COc2ccc(Cl)cc2Cl)n1", "survival and reproduction score": 4},
      {"smiles": "CC(C)Oc1cccc(-c2nc(-c3ccccn3)no2)c1", "survival and reproduction score": 4},
      {"smiles": "CCc1nnc(NC(=O)CSc2nnc(-c3cccc(C)c3)o2)s1", "survival and reproduction score": 4},
      {"smiles": "Fc1ccc(-c2noc(-c3ccc(F)cc3)n2)cc1", "survival and reproduction score": "0 (active)"},
      {"smiles": "Cc1ccc(OC(C)c2nc(-c3ccc4c(c3)OCO4)no2)cc1C", "note": "(centres undefined)", "survival and reproduction score": 4}
    ]}
  ]
}
